Source: PubChem BioAssay (NCI)
Compounds without any hit were thinned out: in the full panel of roughly 83,000, 20% have a hit.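 Plates (96-well) were seeded with cells, treated with compound at one concentration, and incubated for 48 hours before percent growth was determined.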 A number with no mark means an inactive call. Active and inactive are the calls of the source. The calls were made as follows: active = growth percent below 10; inactive = the rest.

Each compound was assayed on HOP-62 NSCLC (assay: NCI-60 one-dose screen, 48 h (100 = growth as untreated, 0 = no growth, -100 = all killed)). Details: 10 µM unless noted.

Structure (SMILES) | growth
COc1ccc(C2=CC(c3cc(OC)c(OC)c(OC)c3)n3ncnc3N2)cc1 (stereo not given) | 9.09% (active)
O=C(CI)NC(=O)NC(=O)NCc1ccccc1 | 85.9%
CC[C@]12C=CCN3CC[C@@]4(c5ccc(OC)cc5N(C)[C@H]4[C@@](O)(C(=O)OC)[C@@H]1OC(=O)CCC[P+](c1ccccc1)(c1ccccc1)c1ccccc1)[C@@H]32 | 2.56% (active)
CC1CCN(C(=S)SCC(=O)NC(=O)c2ccccc2)CC1 | 96.7%
C=C1C(=O)O[C@H]2[C@H]1CC/C(COC(=O)c1cc3cc(Cl)ccc3[nH]1)=C\CC[C@@]1(C)O[C@@H]21 | -63.6% (active)
COC(=O)/C=C1/SC(=Nc2ccc([N+](=O)[O-])cc2)N(CCc2c[nH]c3ccc(O)cc23)C1=O | 27.5%
COc1ccc(CCN(CC(=O)N(CC(N)=O)C2CCC[C@@H]2OCc2ccccc2)C(=O)CN(C(=O)CN(CCc2ccc(Cl)cc2)C(=O)CN(C(=O)CN(C)Cc2ccccc2F)[C@H](C)C2CCCCC2)[C@H](C)C2CCCCC2)cc1OC (stereo not given in full) | 41.8%
CC(=O)OC[C@]12CC[C@@H]([C@@H](C)c3nnc(-c4ccncc4)o3)[C@@H]1[C@H]1CC[C@@H]3[C@@]4(C)CC[C@H](OC(C)=O)C(C)(C)[C@@H]4CC[C@@]3(C)[C@]1(C)CC2 | 98.4%
COc1ccc(/C(C)=C(/c2ccc(OCCCN(C)C)cc2)c2ccc(OC(=O)c3ccccc3)cc2)cc1 | 92.3%
COc1ccc2nc(Cl)c(/C=C3\CC(c4ccccc4)=NN(c4ccccc4)C3=O)cc2c1 | 48.4%
